The target in one assay is Albumin (Bos taurus) (UniProt P02769). The assay can be described thus: compounds binding labelled BSA control protein – biochemical, small-molecule microarray, Alexa647 label, 635/667 nm fluorescence, artefact control for SMM control protein annotation, profiling panel (AID 1118).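 Further: score merges 667 nm emission intensity and signal-to-noise per printed compound spot.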 The settings on record: BSA-A647 binding, fluorescence 635 nm, higher = more signal.
A short description of assay [1]: probe aXIP binding to arrayed compounds – biochemical, NeuroSMM set, 635/667 nm fluorescence, primary screen (AID 1119).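 Further: probe is the protein aXip251-270 applied at 1 µg/mL to compound-printed slides; binding of probe to printed compounds measured as 667 nm fluorescence plus signal to noise.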 The settings on record: small-molecule microarray, higher = more signal, called active from +8 up or from −8 down.
Assay [2] can be described thus: probe aNOTCH3 binding on compound microarray – biochemical, small-molecule microarray, 635/667 nm fluorescence, primary screen (AID 1120).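 Further: probe is a biotin-tagged antibody raised against NOTCH3 rather than NOTCH3 protein; score merges spot fluorescence near 667 nm with spot signal to noise.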 The settings on record: higher = more signal.
A short description of assay [3]: probe aNOTCH2 binding on compound microarray – biochemical, small-molecule microarray, 635/667 nm fluorescence, primary screen (AID 1121).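 Further: score merges feature fluorescence read at 667 nm with its signal to noise.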 The settings on record: higher = more signal.
In assay [4] the target is Carbonic anhydrase 2 (Homo sapiens) (UniProt P00918). Description: compounds binding carbonic anhydrase 2 – biochemical, small-molecule microarray, Alexa647-labelled CAII, profiling panel (AID 1122). The settings on record: CAII-A647 binding fluorescence, higher = more signal.
Assay [5] is described as follows: COS7 lysate on small-molecule microarray, probe aHis, 635 nm (AID 1123).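 Further: z-score combines 667nm fluorescence intensity with signal-to-noise per printed compound spot.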 The settings on record: COS7 cell lysate, fluorescence, higher = more signal.
The nature of assay [6]: probe aLAP1 signal on lysate-treated microarray – cell lysate, small-molecule microarray, COS7 lysate, primary screen (AID 1124).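 Further: lysate comes from COS7 cells expressing LAP1 and is applied at 0.3 µg/mL; score merges spot fluorescence near 667 nm with signal-to-noise over triplicate slides.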 The settings on record: probe aLAP1, fluorescence, higher = more signal.
Another assay relates to Sam68 (KHDRBS1). Description: compounds binding KHDRBS1 protein – biochemical, small-molecule microarray, 635 nm fluorescence, primary screen (AID 1125).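 Further: score merges 667 nm channel intensity with signal to noise over triplicate slides.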 The settings on record: higher = more signal.
In assay [7] the test system is Chordin-like protein 2 (CHRDL2). The assay can be described thus: compounds binding chordin-like 2 – biochemical, small-molecule microarray, 635 nm fluorescence, primary screen (AID 1126).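 Further: printed compound slides probed with Chrdl2 protein at 4 µg/mL for 1 h at 4 C; score merges 667 nm emission intensity with signal to noise over three replicate slides.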 The settings on record: fluorescence 635 nm, higher = more signal.
Assay [8] addresses Concanavalin-A (Canavalia ensiformis) (UniProt P02866). Description: compounds binding concanavalin A lectin – biochemical, small-molecule microarray, Alexa647 label, 635 nm, artefact control for SMM control protein annotation, primary screen (AID 1127).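 Further: z combines 667 nm emission intensity with signal-to-noise across three replicate slides.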 The settings on record: ConA-A647 binding fluorescence, higher = more signal.

SMILES strings stand for the structures. Calls of active or inactive are those of the source.

Sequence of Concanavalin-A (Canavalia ensiformis) (P02866 whole entry, looked up): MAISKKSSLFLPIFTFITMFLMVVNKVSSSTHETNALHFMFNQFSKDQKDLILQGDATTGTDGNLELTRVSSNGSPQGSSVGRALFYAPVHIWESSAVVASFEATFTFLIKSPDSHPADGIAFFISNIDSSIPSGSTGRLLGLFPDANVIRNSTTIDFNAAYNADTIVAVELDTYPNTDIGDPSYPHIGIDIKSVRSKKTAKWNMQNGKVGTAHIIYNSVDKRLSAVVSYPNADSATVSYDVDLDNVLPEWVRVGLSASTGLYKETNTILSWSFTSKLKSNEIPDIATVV
Sequence of Albumin (Bos taurus) (P02769 whole entry, looked up): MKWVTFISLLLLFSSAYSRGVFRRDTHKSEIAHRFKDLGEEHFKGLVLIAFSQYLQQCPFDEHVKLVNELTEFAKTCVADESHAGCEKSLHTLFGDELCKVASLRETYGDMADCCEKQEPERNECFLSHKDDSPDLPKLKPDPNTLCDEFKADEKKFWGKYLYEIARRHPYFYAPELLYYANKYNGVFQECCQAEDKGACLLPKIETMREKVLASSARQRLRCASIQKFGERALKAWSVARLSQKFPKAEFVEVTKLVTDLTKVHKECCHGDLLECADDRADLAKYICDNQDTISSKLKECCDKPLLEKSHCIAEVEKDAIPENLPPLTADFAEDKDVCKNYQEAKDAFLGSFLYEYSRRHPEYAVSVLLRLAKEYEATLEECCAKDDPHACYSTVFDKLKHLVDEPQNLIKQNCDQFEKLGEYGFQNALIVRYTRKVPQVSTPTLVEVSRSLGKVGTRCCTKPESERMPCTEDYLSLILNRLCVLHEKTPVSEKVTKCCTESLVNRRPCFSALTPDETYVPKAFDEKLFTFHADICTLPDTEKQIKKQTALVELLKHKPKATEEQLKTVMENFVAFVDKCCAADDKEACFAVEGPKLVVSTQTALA

Regarding `O=C1O[C@H](c2ccccc2)[C@H](c2ccccc2)N2[C@H]1[C@@H](C(=O)N1CCN(c3ncccn3)CC1)[C@]1(C(=O)Nc3ccc(C#CC4=CCCCC4)cc31)[C@H]2c1ccc(O)cc1`, the composite z-score with Albumin (Bos taurus) is 0.444; in [2], 0.0533; in assay [3], -0.0282; in [4], 0.413; in [5], 1.81; in assay [6] it was 0.853. The figures for the composite z-score (in the assay with Sam68 (KHDRBS1); in assay [7]; in [8]) were 1.3, -0.0356 and 0.893, respectively. The composite Z-score in assay [1] is -0.239 (inactive).
Consider `CCCC=C(CCC)[C@@H](NS(=O)(=O)c1cccs1)c1ccc(C(=O)OC)cc1`, for which the composite z-score with Albumin (Bos taurus) is 1.06; in [2], 0.17; in [3], 0.0592; in assay [4], 0.748; in [5], 2.94; in assay [6] it was 0.157. In addition, the composite z-score in the assay on Sam68 (KHDRBS1) is 1.32; in [7], -1.19; in [8], 1.17. Also, in [1], the composite Z-score is -0.227 (inactive).
With `O=C1O[C@H](c2ccccc2)[C@H](c2ccccc2)N2[C@H]1[C@@H](C(=O)Nc1nc3ccccc3s1)[C@]1(C(=O)Nc3ccc(C#CC4(O)CCCCCC4)cc31)[C@H]2c1ccc(OCCO)cc1`, the composite z-score with Albumin (Bos taurus) was 0.8; in assay [2], -0.0562; in assay [3] it was 0.146; in [4] it was 0.219; in assay [5] it was 1.46; in [6] it was 1.7. For the same compound, the composite z-score with Sam68 (KHDRBS1) was found to be 1.3; in [7], 0.508; in [8], 1.11. Besides, in [1], the composite Z-score was 0.905 (inactive).
On to `C=CCC(OC(C)=O)[C@@H]1[C@@H](N(Cc2cccc3ccccc23)C(=O)c2ccc(-c3ccccc3)cc2)c2cc(OCCCO)ccc2N1C(=O)Cc1ccc(OC)cc1` (stereo not given in full), for which the composite z-score with Albumin (Bos taurus) was 0.173; in assay [2] it was -0.0232; in assay [3] it was -0.143; in assay [4], 0.0745; in [5], 0.0863; in [6] it was -0.0691. Moreover, the figures for the composite z-score (with Sam68 (KHDRBS1); in [7]; in assay [8]) were -0.0453, -0.147 and 0.0866, respectively. For the same compound, the composite Z-score in assay [1] was -0.829 (inactive).
As to `O=C1O[C@H](c2ccccc2)[C@H](c2ccccc2)N2[C@H]1[C@@H](C(=O)O)[C@]1(C(=O)Nc3ccc(C#CC4=CCCCC4)cc31)[C@H]2c1ccccc1OCCO`, the composite z-score amounted to 0.871 with Albumin (Bos taurus); 0.806 in assay [2]; 0.0062 in assay [3]; 0.602 in assay [4]; 2.06 in assay [5]; 0.834 in assay [6]. Also, the composite z-score in the assay on Sam68 (KHDRBS1) worked out at 1.31; in assay [7] it was 0.401; in [8], 1.19. Moreover, the composite Z-score in assay [1] was 0.685 (inactive).
`CS(=O)(=O)CCOC(=O)C1=CC(CCCO)=CC(c2ccc(CN3CCCC3)cc2)N(Cc2cc3c(cc2Br)OCO3)C=C1C(=O)OCCS(C)(=O)=O` (stereo not given): the composite z-score in the assay with Albumin (Bos taurus) was 0.649; in assay [2], 0.165; in assay [3] it was -0.0163; in [4], 0.804; in assay [5], 1.78; in assay [6], 1.31. Further, the composite z-score in the assay on Sam68 (KHDRBS1) came out at 1.31; in assay [7], 0.373; in assay [8], 1.08. Besides, the composite Z-score in assay [1] was 1.09 (inactive).
Take `[N-]=[N+]=NCc1ccccc1[C@H]1OC(c2ccc(OCCCO)cc2)=N[C@@]1(Cc1ccccc1)C(=O)NCc1ccccc1`: the composite z-score with Albumin (Bos taurus) was 0.882; in [2] it was 0.0884; in assay [3], -0.283; in [4], 0.448; in assay [5] it was 2.88; in assay [6], 0.444. In addition, the composite z-score came to 1.26 with Sam68 (KHDRBS1), 0.547 in [7] and 0.824 in [8]. The composite Z-score in assay [1] was -0.157 (inactive).
As to `COC(=O)[C@@]1(Cc2ccc(F)cc2)[C@H]2c3cc(C(=O)N(C)C)n(Cc4nc5ccccc5[nH]4)c3C[C@H]2CN1C(=O)c1ccccc1`, the composite z-score with Albumin (Bos taurus) turned out to be 1.05; in assay [2] it was 0.392; in [3] it was 0.0274; in [4] it was 0.824; in assay [5] it was 3.03; in assay [6], 0.35. In addition, the composite z-score was 0.651 in the assay on Sam68 (KHDRBS1), -0.41 in assay [7] and 0.683 in assay [8]. In addition, in [1], the composite Z-score is 0.0895 (inactive).
With `CCOc1cc(C(O)C2C=CC3C(=O)N(c4ccccc4)C(=O)C3N2Nc2ccccc2)ccc1O` (stereo not given), the composite z-score in the assay with Albumin (Bos taurus) is 0.0944; in assay [2], -0.0647; in assay [3] it was -0.164; in assay [4] it was 0.617; in assay [5] it was 1.31; in assay [6] it was 0.791. Also, the composite z-score with Sam68 (KHDRBS1) was 0.381; in [7], -0.988; in assay [8] it was 0.403. In addition, the composite Z-score in assay [1] is -0.224 (inactive).
With `C=CCOC(=O)[C@H]1[C@@H]2C(=O)O[C@@H](c3ccccc3)[C@@H](c3ccccc3)N2[C@@H](c2ccc(OCCOC(=O)[C@H]3C[C@H]4C(=O)N5CCC[C@H]5C(=O)N4[C@H]3c3ccc(O)cc3)cc2)[C@]12C(=O)Nc1ccccc12`, the composite z-score was -1.36 in the assay with Albumin (Bos taurus); 0.141 in [2]; -0.0928 in [3]; 0.576 in assay [4]; 2.25 in assay [5]; 0.793 in [6]. In addition, the composite z-score in the assay on Sam68 (KHDRBS1) was 1.32; in assay [7] it was 1.25; in assay [8], 1.11. In addition, the composite Z-score in assay [1] was 0.171 (inactive).
`CCOC(=O)[C@H]1CC=C2CC1C(=O)N1CCC[C@@H]1[C@@H]2O[Si](C)(C)C(C)(C)C` (stereo not given in full): the composite z-score is -0.0458 in the assay with Albumin (Bos taurus); -0.213 in assay [2]; -0.161 in [3]; -0.386 in assay [4]; 0.168 in [5]; -0.407 in assay [6]. Moreover, the composite z-score was -0.0813 in the assay with Sam68 (KHDRBS1), -0.287 in assay [7] and -2.28 in assay [8]. Further, in assay [1], the composite Z-score is 0.131 (inactive).
For the compound `Cc1ccc(S[C@]2(C(=O)NC(C)C)CC(=O)N(Cc3ccccc3Cl)[C@@H]2c2ccc(CO)cc2I)cc1`, the composite z-score is 0.408 with Albumin (Bos taurus); -0.469 in assay [2]; -0.168 in assay [3]; 0.779 in assay [4]; 1.21 in assay [5]; -0.147 in [6]. Moreover, the composite z-score in the assay with Sam68 (KHDRBS1) is 0.462; in assay [7], -0.793; in [8] it was -0.139. In addition, the composite Z-score in [1] was 0.219 (inactive).
For `COC(=O)[C@@]1(Cc2ccc(F)cc2)[C@H]2c3cc(C(=O)N(C)C)n(Cc4ccc(S(C)(=O)=O)cc4)c3C[C@H]2CN1C(=O)c1ccccc1`, the composite z-score is 0.653 with Albumin (Bos taurus); -0.142 in assay [2]; 0.151 in assay [3]; 0.747 in assay [4]; 3.39 in assay [5]; 1.04 in assay [6]. In addition, the composite z-score in the assay with Sam68 (KHDRBS1) was -0.181; in [7] it was -0.0016; in assay [8], 0.518. Further, the composite Z-score in assay [1] was 0.542 (inactive).
Take `[N-]=[N+]=NCc1ccccc1C[C@]1(C(=O)NCC(O)CO)N=C(c2ccc(OCCCO)cc2)O[C@H]1c1ccccc1` (stereo not given in full): the composite z-score with Albumin (Bos taurus) was 0.922; in [2] it was 0.062; in assay [3], -0.0596; in assay [4] it was 0.698; in [5] it was 2.57; in assay [6] it was 0.108. In addition, the composite z-score in the assay on Sam68 (KHDRBS1) is -0.236; in assay [7] it was -0.911; in [8] it was -0.916. Further, in assay [1], the composite Z-score was -0.321 (inactive).
Regarding `CCOC(=O)C[C@H]1[C@H](OC(=O)c2cc3ccccc3oc2=O)[C@@H](NC(=O)Cc2ccc(OC)cc2)c2cc(OCCCO)ccc2N1C(=O)c1ccccc1`, the composite z-score in the assay with Albumin (Bos taurus) is 0.722; in assay [2] it was -0.0324; in assay [3], -0.0986; in assay [4], 0.091; in assay [5], 0.386; in [6], -0.0727. For the same compound, the composite z-score is 0.687 with Sam68 (KHDRBS1), 0.328 in assay [7] and -0.256 in assay [8]. Further, the composite Z-score in assay [1] was 0.311 (inactive).
Take `CN(C)C(=O)[C@@]1(Cc2ccccc2)N=C(c2ccc(OCCCO)cc2)O[C@H]1c1ccccc1N=[N+]=[N-]`: the composite z-score with Albumin (Bos taurus) is 0.952; in [2], 0.516; in [3], -0.0422; in [4] it was 0.765; in assay [5], 2.88; in assay [6] it was 0.935. For the same compound, the composite z-score with Sam68 (KHDRBS1) amounted to 1.29; in assay [7], 0.152; in [8], 1.13. Further, the composite Z-score in assay [1] is -0.0707 (inactive).
